# The whole screen tested about 310,000 compounds, of which about 14,000 (4.5%) showed an effect of 50% or more. Effects have a minus sign here. This is one part of a sample in which strong results are shown more often than they occur.
# Target: human ether-à-go-go-related gene (hERG) potassium channel (human, UniProt Q12809)
# Assay: primary screen, population patch clamp on CHO cells stably expressing hERG; higher = less effect of the substance
# 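Also: peak tail current of the secondary pulse compared with the same well before compound.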
# Chain of human ether-à-go-go-related gene (hERG) potassium channel (Q12809 whole entry, looked up): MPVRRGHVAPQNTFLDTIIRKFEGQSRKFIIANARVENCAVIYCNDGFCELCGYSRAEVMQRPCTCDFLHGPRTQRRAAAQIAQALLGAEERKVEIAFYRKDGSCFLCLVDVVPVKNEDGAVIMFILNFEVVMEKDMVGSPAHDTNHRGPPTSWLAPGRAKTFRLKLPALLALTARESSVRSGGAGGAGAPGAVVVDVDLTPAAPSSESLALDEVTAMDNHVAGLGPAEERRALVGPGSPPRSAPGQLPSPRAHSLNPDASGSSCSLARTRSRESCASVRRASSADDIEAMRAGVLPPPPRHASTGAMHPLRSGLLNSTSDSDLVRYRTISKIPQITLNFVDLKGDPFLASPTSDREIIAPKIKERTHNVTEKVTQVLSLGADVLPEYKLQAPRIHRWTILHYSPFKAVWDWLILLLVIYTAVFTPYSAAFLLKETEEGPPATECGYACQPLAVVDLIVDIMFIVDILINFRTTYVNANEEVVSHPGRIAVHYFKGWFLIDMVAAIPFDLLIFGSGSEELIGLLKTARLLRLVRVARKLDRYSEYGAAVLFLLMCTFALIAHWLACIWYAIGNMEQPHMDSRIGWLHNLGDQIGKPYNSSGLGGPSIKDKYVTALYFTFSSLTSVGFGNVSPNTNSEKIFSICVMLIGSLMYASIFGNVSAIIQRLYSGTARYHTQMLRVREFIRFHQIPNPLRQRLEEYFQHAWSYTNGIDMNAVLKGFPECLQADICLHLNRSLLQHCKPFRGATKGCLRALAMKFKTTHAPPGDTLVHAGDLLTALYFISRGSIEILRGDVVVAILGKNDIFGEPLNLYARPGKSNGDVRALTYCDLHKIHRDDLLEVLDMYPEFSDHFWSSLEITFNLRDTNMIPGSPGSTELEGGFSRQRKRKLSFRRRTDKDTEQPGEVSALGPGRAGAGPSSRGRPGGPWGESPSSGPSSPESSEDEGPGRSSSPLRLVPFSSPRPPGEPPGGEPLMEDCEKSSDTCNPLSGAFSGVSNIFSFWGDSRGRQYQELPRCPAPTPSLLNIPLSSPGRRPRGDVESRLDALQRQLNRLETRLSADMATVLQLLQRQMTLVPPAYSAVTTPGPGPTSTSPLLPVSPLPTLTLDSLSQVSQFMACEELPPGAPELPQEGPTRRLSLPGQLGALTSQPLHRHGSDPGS
row,Structure (SMILES),"hERG current change (%, negative = inhibition) at 10uM"
1,Cc1cccc(NC(=O)C(Cc2ccccc2)n2cccc2)c1 (stereo not shown),-51.2%
2,CC(C)Oc1ccc(C(=O)NN2C(=O)NC3(CCCCC3)C2=O)cc1,1.38%
3,COc1ccc(CN(Cc2cccnc2)S(=O)(=O)c2ccc(-n3cnnn3)c(OC)c2)cc1,-46.7%
4,CCOC(=O)c1ccc(S(=O)(=O)NNC(=O)COc2cccc(C)c2)cc1,34.6%
5,CCCCc1ccc(-c2nc(-c3ccncc3)no2)cc1,16%
6,COc1ccccc1N1CCN(C(=O)c2ccc(-c3nc4ccccc4s3)o2)CC1,-3.16%
7,c1ccc(CC2CCN(c3nnnn3-c3ccccc3)CC2)cc1,-13.1%
8,CCN(CC)S(=O)(=O)c1ccc(N2CCOCC2)c(NC(=S)NC(=O)c2ccco2)c1,-66.5%
9,Cc1ccc(C)c(S(=O)(=O)N2CCN(CC(=O)Nc3cc(C)on3)CC2)c1,-12.6%
10,O=[N+]([O-])c1ccc(N2CCN(CCO)CC2)c2ncccc12,-45.4%
11,CCN(CC)S(=O)(=O)c1ccc(-c2nnc(SCc3nnc(-c4ccc(C)cc4)o3)n2CC)cc1,-55.2%
12,O=C1OC(CCl)CN1Cc1c(Cl)cccc1Cl (stereo not shown),-0.492%
13,COc1ccccc1N1CCN(Cc2nnnn2CCc2ccccc2)CC1.Cl,8.3%
14,CCOC(=O)C(C)On1c(SC(C)C(=O)OCC)nc2ccccc2c1=O (stereo not shown),-53.5%
15,Cc1[nH]n(-c2ccc([N+](=O)[O-])cc2)c(=O)c1C=NCCN1CCN(C(=O)c2ccc(Br)cc2)CC1,-76.6%
16,COC(=O)CN1C(=O)Nc2ccc(C)cc2C1c1ccccc1 (stereo not shown),14.3%
17,O=C(N/N=C/C(Br)=C/c1ccccc1)c1ccncc1,0.715%
18,C/C(=N/NC(=O)c1ccc(Br)o1)c1cccc(NC(=O)c2ccc(C)o2)c1,-67.6%
19,Cc1nnc(SCc2nc3ccccc3s2)n1-c1ccccc1,2.82%
20,O=C(N/N=C\c1ccc(Cl)s1)c1cccs1,23.2%
21,C=CCSc1nc2sc3c(c2c(=O)[nH]1)CCC3,2.84%
22,Cc1cccc(NC(=S)NCCc2c[nH]c3ccccc23)c1,-4.25%

row,Structure (SMILES),"hERG current change (%, negative = inhibition) at 10uM"
1,O=c1n(-c2ccc(Br)cc2)cnn1-c1ncccc1[N+](=O)[O-],-22.1%
2,COc1cccc(C2C(=O)c3ccccc3C2=O)c1,16.9%
3,Brc1ccc(-c2nnc3sc(CN4CCN(c5ccccc5)CC4)cn23)cc1,-1.83%
4,NC(=O)c1ccccc1OCC(=O)N1CCc2ccccc2C1,8.34%
5,Cc1ccc(C(=O)Nc2ccc(NC(=O)c3ccc(C)o3)cc2)o1,-1.94%
6,CC(NCc1ccc(OCc2ccc(Cl)cc2)cc1)C(O)c1ccccc1.Cl (stereo not shown),-62.5%
7,CCOC(=O)C1(Cc2cccc(OC)c2)CCN(Cc2cccc3c2OCO3)CC1,-39.4%
8,O=C(c1ccco1)N1CCN(Cc2cc(=O)oc3cc(O)ccc23)CC1,-69.3%
9,O=C(CN(C(=O)c1csnn1)c1cccc(F)c1)NCc1ccc2c(c1)OCO2,-7.22%
10,CCS(=O)(=O)Nc1cccc(-c2ccc3nnc(-c4cccnc4)n3n2)c1,-4.03%
11,CC1CCCC(NS(=O)(=O)c2cc(Br)cnc2N)C1C (stereo not shown),-8.36%
12,CCc1nc(N2CCN(C(=O)c3ccco3)CC2)c2oc3ccccc3c2n1.Cl,-64.8%
13,Cc1ccc(NC(=O)c2ccc(NCCCN3CCC(C)CC3)c([N+](=O)[O-])c2)cc1F.Cl,-8.31%
14,COc1ccc(CN2CCc3ccccc3C2)c(OC)c1,-28.4%
15,Cc1ccccc1-n1c(-c2ccc([N+](=O)[O-])cc2)nc2ccccc2c1=O,-0.532%
16,Cc1ccc2nc(-c3ccccc3)cc(C(=O)NCCCn3ccnc3)c2c1,-40.7%
17,Cc1ccc(NS(=O)(=O)c2ccc(C(=O)N3CC(C)OC(C)C3)cc2)cc1 (stereo not shown),14.2%
18,CC(C)(C)C(=O)NCCCc1nc2ccccc2n1CCCOc1ccc(Cl)cc1,-57.2%
19,COc1ccccc1NC(=O)C1CCCN(c2ncnc3c2nc2n3CCCCC2)C1 (stereo not shown),-45.5%
20,COC(=O)c1cc2c(ccn2-c2ccc(F)cc2)n1CC(=O)OC(C)C,27.3%
21,O=C(O)CN1C(=O)/C(=C\c2ccccc2OCc2ccc(Cl)cc2)SC1=S,15.3%
22,CCC1C(=O)N=C(SCC(=O)Nc2cccc3ccccc23)NC1=O (stereo not shown),-7.84%

row,Structure (SMILES),"hERG current change (%, negative = inhibition) at 10uM"
1,CC(C)Cn1c(N)c(C(=O)COC(=O)CN2C(=O)C3CC=CCC3C2=O)c(=O)n(C)c1=O (stereo not shown),-4.23%
2,Cc1cc(C(=O)Nc2c(F)cc(F)cc2Br)n(-c2ccccc2)n1,16%
3,Cc1nc2n(c(=O)c1CCN1CCC(c3noc4cc(F)ccc34)CC1)CCCC2,-68%
4,Brc1cccc(-c2nnc(SCc3ccon3)n2-c2ccccc2)c1,-48.9%
5,CCN(CC(=O)NC1CCS(=O)(=O)C1)S(=O)(=O)c1ccccc1 (stereo not shown),7.7%
6,CCN1CCN(C(c2ccccc2)c2nnnn2Cc2ccc3c(c2)OCO3)CC1.Cl (stereo not shown),-39.1%
7,COc1ccc(C2CC(c3ccccc3)Nc3nc(N)nn32)cc1 (stereo not shown),-25%
8,O=C1NC(=O)N(Cc2ccccc2)C1=O,26.4%
9,COc1ccccc1C1CCN(c2cc(O)ccc2[N+](=O)[O-])CC1,4.65%
10,CN(CCc1ccccn1)C(=S)NC(=O)c1ccco1,17.1%
11,COc1ccc(-c2noc3c2-c2nc(-c4cccc(C)c4)sc2CC3)cc1,7.57%
12,O=C(Nc1c(C(=O)N2CCC(N3CCCCC3)CC2)oc2ccccc12)c1c(F)cccc1F,-51.7%
13,Cl.FC(F)(F)c1ccc2c(c1)N(CCCN1CCN(CCCl)CC1)c1ccccc1S2,-8.34%
14,CCOc1cccc(CN2CCCC(N3CCc4cc(OC)c(OC)cc4C3)C2)c1O (stereo not shown),-39.3%
15,O=C(/C=N/O)Nc1ccccc1C(=O)O,-13.7%
16,CCN(CC)CCCNC(=O)c1cc(-c2ccc(Cl)cc2)on1,-63.4%
17,CCn1c(=O)c2c(nc3n2CCCN3CCc2ccc(OC)c(OC)c2)n(C)c1=O,-5.18%
18,CS(=O)(=O)N1CCc2cc(S(=O)(=O)N3CCCCC3)ccc21,-14.8%
19,Cc1cccc(N2CCN(C(=O)c3cc(S(=O)(=O)N4CCCC4)cn3C)CC2)c1C,-38%
20,COc1ccc(S(=O)(=O)N2CCC3(CC2)CC(=O)c2ccccc2O3)cc1,-24.8%
21,O=C(CNC(=O)c1ccccc1Br)N/N=C/c1cccs1,4.8%
22,Cc1ccc(CN(C)CC(=O)Nc2cccc([N+](=O)[O-])c2)o1,-58.4%

row,Structure (SMILES),"hERG current change (%, negative = inhibition) at 10uM"
1,Cl.O=C1CSC(c2cccc([N+](=O)[O-])c2)N1CCN1CCCCC1 (stereo not shown),-21.4%
2,CCN(c1ccc(OC)cc1)S(=O)(=O)N1CCCC(C(=O)NCc2cccc(C)c2)C1 (stereo not shown),-26.5%
3,CCC(=O)NC(=S)Nc1ccc(NC(=O)COc2ccc(Cl)cc2Cl)cc1,10.7%
4,Cc1cc(-n2c(C)cc(C(=O)CSc3nncn3C(C)C)c2C)no1,9.21%
5,Cc1ccc(-c2ccc(CCC(=O)O)n2Cc2ccco2)cc1,12.2%
6,COc1ccc(N2C(=O)C3CCCN3C2c2cccc(C)c2)cc1Cl (stereo not shown),-31.3%
7,O=C(c1ccco1)c1cn(CC(=O)N2CCCCC2)c2ccccc12,-6.34%
8,COc1cccc(NC(=O)CSc2nc3ccccc3c(=O)n2CCCC(=O)NCC2CCCO2)c1 (stereo not shown),-70.3%
9,CC(C)(C)N1[C@@H](CC(=O)O)c2cc(C(F)(F)F)ccc2S1(=O)=O,11.2%
10,CCCc1[nH]nc2c1C(c1ccc(O)c(OC)c1)C(C#N)=C(N)O2 (stereo not shown),-31.9%
11,CC1CCCC(C)N1S(=O)(=O)c1ccc(NC(=O)c2ccccc2C(=O)N2CCOCC2)cc1 (stereo not shown),-3.57%
12,CCN(C(=O)COC(=O)c1[nH]c(C)c(C(C)=O)c1C)C1CCS(=O)(=O)C1 (stereo not shown),-8.32%
13,O=C(Nc1ccc2c(c1)OCCO2)c1cnn(-c2ccccc2)n1,-6.02%
14,COc1ccc(N2CCN(C(=O)c3cn(Cc4ccccc4)nc3-c3cccnc3)CC2)cc1,-33.3%
15,COc1ccccc1N1CCN(C(CNS(=O)(=O)c2ccccc2)c2cccnc2)CC1 (stereo not shown),-7.98%
16,Cc1ccc(C(C)C)c(OCC(=O)N2CCN(Cc3nc4cc([N+](=O)[O-])ccc4n3C)CC2)c1,-65.8%
17,CN(CC(=O)Nc1ccccc1Cl)C(=O)C1CCN(C(=O)c2ccc(F)cc2)CC1,-20.9%
18,CCN(CC)S(=O)(=O)c1cccc(-c2nnc(SCc3nnc(-c4ccccc4)o3)n2C)c1,-67.4%
19,COCCNC(=O)c1nn2cccnc2c1Cl,-11.3%

# From publication PMC4336329 (PLoS ONE, 2015)
